# Compounds with a hit are over-represented: about 5.4% of the library has one in this group of screens.
# p53 reactivator: mutant p53 re-activation in reporter cells; H1299 p53-A138V BP100-luciferase reporter, luminescence, 24 h; Potency, µM (titrated, usually from 92.2 µM), without a hit: at the highest dose activity change, positive = activation, actives largely listed as activators; 0.063% of 320,000 active; AID 504706; also: potency is read from the fitted curve at half-maximal effect; % of control where 0% means no effect; nearly all actives have a fitted effect of over 45% in size
#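 p53-null H1299 cells stably carrying temperature-sensitive p53-A138V and a BP100-luciferase reporter were pinned with compounds (4-point, 1:5 series) and held 24 hrs at 37 deg C. Luminescence was read 10 min after detection reagent.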
# RORg inh: inhibitors of mouse ROR gamma transcriptional activity; Drosophila S2 Gal4-RORgamma UAS-luciferase reporter, 20 h; Potency, µM (series often up to 53.6 µM), inactives show top-dose activity change, negative = inhibition, usual class: inhibitors; AID 2551; 5.4% of 310,000 active; P51450; also: potency is read from the fitted curve at half-maximal effect; % is scaled to controls: 0 for no effect and ±100 for the full control effect; nearly all actives have a fitted effect of over 60% in size
#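 Drosophila Schneider cells stably carrying a metallothionein-driven Gal4 DBD–ROR gamma fusion and a UAS-Photinus luciferase reporter were exposed to compound for 1 hr, then induced with copper sulfate (700 uM final) for 20 hr at ambient temperature before luminescence reading.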
# Six1-Eya2 inh: inhibitors of human Six1/Eya2 interaction. Q15475+O00167. AlphaScreen GST-Six1/His-Eya2 binding, biochemical; active compounds read low. activity change, % (test concentration not listed). 0.56% of 360,000 active. AID 651725; in the data active = activity change below about -65%; inconclusive = mostly about -30% to -63%; also: % is scaled to controls: 0 for no effect and ±100 for the full control effect
# Target sequence (O00167 whole entry, looked up): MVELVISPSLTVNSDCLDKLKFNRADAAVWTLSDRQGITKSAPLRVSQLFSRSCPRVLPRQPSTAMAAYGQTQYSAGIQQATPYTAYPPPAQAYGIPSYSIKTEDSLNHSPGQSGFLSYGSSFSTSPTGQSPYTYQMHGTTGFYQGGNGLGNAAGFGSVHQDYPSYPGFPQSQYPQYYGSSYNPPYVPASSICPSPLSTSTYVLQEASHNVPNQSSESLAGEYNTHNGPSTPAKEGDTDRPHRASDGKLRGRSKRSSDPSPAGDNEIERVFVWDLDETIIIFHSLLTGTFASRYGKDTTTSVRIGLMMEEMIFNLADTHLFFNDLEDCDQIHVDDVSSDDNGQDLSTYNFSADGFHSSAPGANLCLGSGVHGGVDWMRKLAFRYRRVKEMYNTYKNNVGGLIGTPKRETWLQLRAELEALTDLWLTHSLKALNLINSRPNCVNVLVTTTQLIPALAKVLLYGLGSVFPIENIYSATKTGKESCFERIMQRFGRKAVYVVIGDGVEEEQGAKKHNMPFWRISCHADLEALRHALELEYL
# Target sequence (Q15475 whole entry, looked up): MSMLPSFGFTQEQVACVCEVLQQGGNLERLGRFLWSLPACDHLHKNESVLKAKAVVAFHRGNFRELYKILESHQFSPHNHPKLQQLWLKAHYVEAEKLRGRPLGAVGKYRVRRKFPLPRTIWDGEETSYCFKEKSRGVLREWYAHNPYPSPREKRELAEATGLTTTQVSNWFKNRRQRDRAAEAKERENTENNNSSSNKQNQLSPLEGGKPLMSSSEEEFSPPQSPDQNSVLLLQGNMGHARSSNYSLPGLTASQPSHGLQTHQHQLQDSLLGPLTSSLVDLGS
#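 Compounds are tested against tagged Six1 and Eya2 proteins bridged by glutathione donor and nickel acceptor beads; after a one-hour incubation at 37 °C without light, AlphaScreen emission is recorded.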
# VP16 counter: Gal4-VP16 reporter inhibition counter-screen | 3.5% of 310,000 active | Potency, µM (highest dose often 53.6 µM), without a hit: at the top dose activity, negative = inhibition, most hits filed as inhibitors | Drosophila S2 Gal4-VP16 UAS-luciferase, luminescence, 20 h | AID 2546;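 also: Gal4-VP16 expression switched on by copper sulfate through the metallothionein promoter; potency is read from the fitted curve at half-maximal effect; % is scaled to controls: 0 for no effect and ±100 for the full control effect; nearly all actives have a fitted effect of over 50% in size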
# CtBP-E1A inh: CtBP/E1A binding inhibition; AlphaScreen GST-E1A/His-CtBP binding, 1536-well; active compounds read low; activity change, % (test concentration not listed); AID 651724; 0.49% of 340,000 active; in the data active = activity change below about -65%; inconclusive = mostly about -30% to -63%; also: % is scaled to controls: 0 for no effect and ±100 for the full control effect
#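 AlphaScreen with 125 nM GST-E1A and 125 nM His-CtBP (5X stocks) in Tris pH 8.0, 300 mM NaCl, BSA, Tween 20, TCEP. Compounds preincubated 2 h at 37 deg C, then glutathione donor/nickel acceptor beads added for 1 h at 37 deg C in dark.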
# An asterisk follows results filed as active; ? = inconclusive; nt = not tested or not shown; ! = repeats disagree. Unless noted, calls follow the shape of the dose curve; as a rule, active = well fitted curve in the direction sought with a large enough effect; inconclusive = small, poorly fitted or top-dose-only effect, or another doubt; inactive = no such curve, though single readings can be large; an effect the other way counts as inactive or inconclusive.
SMILES,p53 reactivator,RORg inh,Six1-Eya2 inh,VP16 counter,CtBP-E1A inh
O=C(CNC(=O)c1ccc(Cl)cc1Cl)NCC1CCCO1 (stereo unspecified),14.9%,-3.5%,13.9,-1.4%,3.9
COc1cccc(C(=O)/C=C/Nc2cccc(O)c2)c1,?,7.94µM*,-7.1,1.26µM*,-0.7
Clc1cccc(/C=N/Nc2nc(Cl)nc3ccccc23)c1,?,2µM*,?,-1.9%,?
Cn1c(=O)oc2cc(S(=O)(=O)N3CCCC(C(=O)NC4CCCc5ccccc54)C3)ccc21 (stereo unspecified),-0.7%,?,-9.5,0.1µM*,-4.3
CC(=O)Nc1ccc(/C=C2\Sc3ccccc3C2=O)cc1,0.6%,37.9%,-2.1,1.6%,-0.4
CCCn1c(=O)c(C(=O)NCc2ccccn2)c(O)c2ccccc21,-2.5%,10µM*,11.3,?,-9.2
CCn1c(=S)[nH]c2cc(C(=O)OC)ccc2c1=O,4.1%,12.6µM*,1.9,11.2µM*,-0.4
C(=N\Nc1ccccn1)/c1c[nH]c2ccccc12,11.7%,?,-5.5,?,-8.2
O=C(Oc1c(CN2CCOCC2)cc(Cl)c2cccnc12)c1ccccc1Cl,-0.1%,0.708µM*,-93.2*,3.55µM*,-91.2*
CC(C)c1ccccc1OCCNC(=S)NC(=O)c1cccnc1,-5.1%,3.55µM*,-1.6,?,-7.3
CCOc1cc(/C=N/Nc2ncc(C)c(=O)[nH]2)ccc1O,8.4%,50.2%,?,-11.3%,-80.5*
CC1CC(C)CN(CC(O)COCc2ccccc2F)C1 (stereo unspecified),3.1%,-7.0%,-8.0,4.4%,-12.8
Cc1ccc2nc(-c3ccccn3)cc(C(=O)Nc3ccc(S(=O)(=O)N4CCOCC4)cc3)c2c1,7.6%,-13.6%,-4.4,5.5%,nt
CCn1cc(-c2cc(C(=O)O)c3ccccc3n2)c(C)n1,-14.3%,?,3.4,-25.7%,-6.9
Cc1onc(-c2ccccc2)c1C(=O)N/N=C/c1c[nH]c2ccccc12,-2.9%,2.82µM*,-1.8,7.08µM*,6.1
CCOc1cc(NC(=S)NCc2ccco2)c(OCC)cc1NC(=O)CC(C)C,-7.2%,?,8.2,-16.1%,7.4
C=CCNC(=S)NN=C1CCC(c2ccccc2)CC1 (stereo unspecified),-0.4%,12.6µM*,-8.9,20µM*,-10.3
COc1ccc(OC)c2c1sc(=NC(=O)C(C)C)n2C,-1.4%,0.2%,4.1,20µM*,-3.9
Cn1cccc1C(=O)N1CCC[C@@]2(CCN(C(c3ccccc3)c3ccccc3)C2)C1,nt,-20.3%,nt,0.6%,nt
COc1cccc(-c2nccc(NCCc3c[nH]c4ccc(OC)cc34)n2)c1,nt,?,nt,5.4%,nt
CC1Cc2ccccc2N1C(=O)CN1CCC(n2nnc3cc(C(F)(F)F)ccc32)CC1 (stereo unspecified),1.9%,39.4%,-7.9,3.98µM*,-7.0
CC(C)(C)OC(=O)N/N=C\c1ccc[nH]1,5.4%,19.4%,7.0,-9.4%,4.3
COc1ccc(C2CC(c3ccccc3)n3nc(NC(=O)c4cccs4)nc3N2)cc1 (stereo unspecified),-7.2%,3.55µM*,-10.2,5.01µM*,-1.7
Cc1c(Cl)c(C(=O)N2CCCCCC2)nn1C,5.7%,-6.3%,16.8,0.2%,-9.6
Cc1[nH]c2ccccc2c1C(=O)/C=C\c1ccccc1Cl,?,12.6µM*,6.2,-2.6%,3.7
SMILES,p53 reactivator,RORg inh,Six1-Eya2 inh,VP16 counter,CtBP-E1A inh
COc1ccc(CN2C(=O)CCC2(C)c2nnnn2C2CCCCC2)cc1 (stereo unspecified),nt,nt,6.8,nt,-7.3
COc1ccc(/C=C2\CCCC3C2=NC(=S)NC3c2ccc(OC)cc2)cc1 (stereo unspecified),-8.6%,6.31µM*,1.0,12.6µM*,1.8
CCOc1ccc(NC(=S)N(CCOC)C(C)c2ccco2)cc1 (stereo unspecified),0.7%,8.91µM*,-5.9,?,nt
O=C1NC2(CCCCC2)C(=O)N1CC(=O)N1CCc2ccccc21,-1.2%,nt,-12.8,nt,-11.9
CCCCn1c(SCC(N)=O)nc2sc3c(c2c1=O)CCC3,nt,12.4%,-2.3,12.8%,-1.9
COC(=O)[C@H]1C[C@@H]1[C@H](NC(=O)c1cc(C)nn1C)c1ccccc1,nt,-2.7%,nt,13.7%,nt
O=[N+]([O-])c1ccc(C(O)C[n+]2ccccc2)cc1 (stereo unspecified),nt,-4.8%,1.4,-7.2%,-11.2
CC1=CSC2=NC(=O)/C(=C\c3cccn3-c3ccc([N+](=O)[O-])cc3)C(=N)N12,-6.3%,?,131.4,3.16µM*,4.0
CN(C)c1ccc(C=C2C=Cc3ccccc32)cc1,nt,nt,-71.5*,nt,-3.5
CCC1CSC(=Nc2ccc(C)cc2)N1C(=O)CN1C(=O)NC2(CCCC2)C1=O (stereo unspecified),nt,nt,-7.0,nt,-2.0
Cc1ccc([N+](=O)[O-])cc1N=Nc1c(-c2ccc([N+](=O)[O-])cc2)[nH]n(C(N)=S)c1=O,-5.2%,0.316µM*,-1.7,-10.9%,-11.1
O=C(Nc1ncc(Cc2ccccc2)s1)C1CCCO1 (stereo unspecified),?,?,-1.3,?,-0.2
Oc1ccc(Cl)c2cccnc12,nt,1.78µM*,-91.5*,3.16µM*!,-94.9*
Cc1nc2cnc(N3CCOCC3)nc2n(C[C@H]2CCCO2)c1=O,nt,2.0%,nt,-8.7%,nt
CN(NC(N)=O)c1ncc(C(F)(F)F)cc1Cl,-6.7%,-2.6%,8.7,1.8%,0.0
Cn1c(=S)[nH]c2scc(-c3cccs3)c2c1=O,0.3%,0.794µM*,-15.2,5.01µM*,-13.1
COc1cccc(NC(=O)N(Cc2cc3cc(C)cc(C)c3[nH]c2=O)CC2COCCO2)c1 (stereo unspecified),-4.8%,-3.9%,-4.3,-2.1%,-2.8
CC(C)(C)c1ccc(/C=N/NC(=O)c2ccccn2)cc1,0.9%,10µM*,0.4,-23.8%,2.9
Cc1ccc2oc(=O)c(/C=C(\O)C(C)(C)C)nc2c1,16.1%,5.01µM*,-6.1,-21.1%,2.3
C/C(=N\NC(=O)c1cccc([N+](=O)[O-])c1)c1ccncc1,4.3%,-41.1%,-2.5,-13.6%,0.0
CC(C)(C)c1ccc(C(=O)NCCOc2ccccc2)cc1,-8.1%,8.91µM*,7.8,?,-3.7
CC(=O)Nc1ccc(C2NC(=S)N(c3ccccc3C(F)(F)F)C(C)=C2C(=O)N2CCOCC2)cc1 (stereo unspecified),-1.1%,4.1%,-4.6,-16.3%,2.0
CC(Nc1ncnc2ccccc12)c1ccccc1 (stereo unspecified),-22.3%,?,-3.9,2.82µM*,8.8
CCCc1ccc(-c2ccc(F)c(N)c2)nc1,-6.4%,4.47µM*,1.2,?,3.5
O=C(Nc1ccccc1F)c1ccc([N+](=O)[O-])s1,?,12.6µM*,-18.8,-29.2%,-24.0
CCNc1ncc2nc(C)c(=O)n(Cc3cccc(OC)c3)c2n1,nt,?,nt,-0.1%,nt
Cc1nc([N+](=O)[O-])c(Br)n1CC(=O)c1ccc(Cl)cc1,-19.4%,10µM*,13.7,?,1.0
c1ccc2[nH]c(NC3=NCCC3)nc2c1,2.3%,2.82µM*,-9.7,11.2µM*,-14.5
C=CCn1c(SCc2ccc(C(=O)O)cc2)nc2sc(C)c(C)c2c1=O,-3.3%,3.98µM*,1.3,7.08µM*,5.0
CC1(C)CC(=O)C2=C(C1)OC1=C(C(=O)CC(C)(C)C1)C2c1ccc(O)cc1O,-45.7%,3.16µM*,2.4,6.31µM*,6.7

# From PubChem
